We go through 28 compounds from PubChem BioAssay (NCATS).

The nature of experiment [1]: A High-Content qHTS Against Drug Library for the Identification of Small Molecules that Inhibit DYT1 Early Onset Primary Dystonia-Associated Cell Pathology (AID 1645839). The essentials: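 Flp-In T-REx 293 cells with tetracycline-inducible EGFP-delE hTOR1A (WT EGFP-hTOR1A as reference), 800 cells/well; compound added with tetracycline, 48 h at 37 C. Fixed, permeabilized cells imaged; %pathology (punctate TorsinA) primary, cell count counterscreen.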
(In general: Quantitative high-throughput screening tests each substance at several concentrations.)

Experiment [2] addresses Cytochrome P450 2D6 (Homo sapiens) (UniProt P10635). Briefly: Cytochrome P450 family 2 subfamily D member 6 (CYP2D6) small molecule antagonists: luciferase biochemical (cell-free) qHTS assay (AID 1645840; active = well fitted curve in the direction sought with a large enough effect in the repeat runs; an effect the other way counts as inactive or inconclusive; note: nearly all actives have a fitted effect of over 55% in size; note: potency is the fitted concentration of half-maximal effect; for activity change, negative = inhibition: % is set by controls: 0 for no effect and ±100 for the full control effect). The procedure, abridged:
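P450-Glo luminescent screen: recombinant CYP2D6 enzyme–proluciferin substrate mix preincubated with compound 10 min at room temperature, then NADPH regeneration added for 1 h at room temperature. Detection reagent added for 20 min; luciferin light read as relative luminescence units.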

The target in experiment [3] is Cytochrome P450 2C9 (Homo sapiens) (UniProt P11712). Briefly: Cytochrome P450 family 2 subfamily C member 9 (CYP2C9) small molecule antagonists: luciferase biochemical (cell-free) qHTS assay (AID 1645842; active = well fitted curve in the direction sought with a large enough effect in the repeat runs; an effect the other way counts as inactive or inconclusive; note: nearly all actives have a fitted effect of over 55% in size; note: potency is the fitted concentration of half-maximal effect; for activity change, negative = inhibition: % is set by controls: 0 for no effect and ±100 for the full control effect). The essentials:
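Luminescence, after 20 min with luciferin detection reagent, reflected CYP2C9 turnover during a 1 h NADPH-driven reaction at 37C. Enzyme-substrate mix contained 0.4% bovine serum albumin and was preincubated with compound 10 min at room temperature.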

Experiment [4] is described as follows: Cytotoxicity counterscreen for inhibitors of SARS-CoV-2 cell entry (AID 1645845). Note: nearly all actives have a fitted effect of over 50% in size. The procedure, abridged:
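HEK293-ACE2 cells (Expi293F stably expressing human ACE2) seeded overnight, then compound for 1 h plus 48 h at 37C. Viability as ATP content by luminescence; normalized to wells with cells and media-only wells.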

Experiment [5] is described as follows: Primary qHTS to identify inhibitors of SARS-CoV-2 cell entry (AID 1645846). Note: nearly all actives have a fitted effect of over 45% in size. The following applies: activity change, negative = inhibition: at 57.1 µM (top of the series) unless noted. The procedure, abridged: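 Data are normalized to wells receiving SARS-CoV-2-S pseudoparticles and those given bald particles. Entry signal was luciferase luminescence in stable hACE2 Expi293F cells, 48 hr post-infection, after 1 hr compound pretreatment.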

Another experiment concerns the target Papain (Carica papaya) (UniProt P00784). Briefly: Primary qHTS assay for inhibitors of the protease papain (AID 1645873; active = well fitted curve in the direction sought with a large enough effect; an effect the other way counts as inactive or inconclusive;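 note: papain turnover of Z-FR-AMC read as the AMC fluorescence gain over 10 min; % is set by controls: 0 for no effect and ±100 for the full control effect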).
A short description of experiment [6]: Primary qHTS for inhibitors of nuclear receptor binding SET domain protein 2 (NSD2) in an isogenic RCH-ACV NSD2 p.E1099K mutant (9B) (AID 1645876; active = well fitted curve in the direction sought with a large enough effect; an effect the other way counts as inactive or inconclusive; note: nearly all actives have a fitted effect of over 70% in size; note: potency is the fitted concentration of half-maximal effect).
Experiment [7] can be described thus: Primary qHTS for inhibitors of nuclear receptor binding SET domain protein 2 (NSD2) in an RCH-ACV wild type WT cells (2C) (AID 1645877; active = well fitted curve in the direction sought with a large enough effect; an effect the other way counts as inactive or inconclusive; note: nearly all actives have a fitted effect of over 70% in size; note: potency is the fitted concentration of half-maximal effect).
Experiment [8] can be described thus: NCATS anti-infectives library activity on HEK293 viability as a counter-qHTS vs the C. elegans viability qHTS (AID 1745854; active = well fitted curve in the direction sought with a large enough effect; an effect the other way counts as inactive or inconclusive; note: % is set by controls: 0 for no effect and ±100 for the full control effect). The essentials:
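HEK293 cells, 1500 per well, exposed 24 hr at 37C in 5% CO2 to compounds in a 1:5 titration, up to 41.7 uM final. Viability read as CellTiter-Glo luminescence after 10 min at room temperature.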

In experiment [9] the target is Cytochrome P450 3A4 (Homo sapiens) (UniProt P08684). Briefly: Cytochrome P450 family 3 subfamily A member 4 (CYP3A4) small molecule antagonists: luciferase qHTS assay (AID 1645841; active = well fitted curve in the direction sought with a large enough effect in the repeat runs; an effect the other way counts as inactive or inconclusive; note: nearly all actives have a fitted effect of over 45% in size). The essentials:
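P450-Glo CYP3A4 enzyme with proluciferin substrate preincubated 10 min with compound at room temperature, then NADPH regeneration 1 h. Luciferin detection reagent added for 20 min; luminescence recorded. Ketoconazole positive control.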

Experiment [10] can be described thus: Confirmatory qHTS to identify inhibitors of SARS-CoV-2 cell entry (AID 1645844). Note: potency is the fitted concentration of half-maximal effect; nearly all actives have a fitted effect of over 45% in size. The procedure, abridged:
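HEK293-ACE2 cells were pretreated 1 h with compound, then infected with MLV-based pseudoparticles bearing C-terminally truncated Wuhan-Hu-1 spike for 48 h at 37C; luciferase luminescence normalized to spike PP and bald PP wells.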

Experiment [11] is described as follows: VSVG counterscreen qHTS to identify inhibitors of SARS-CoV-2 cell entry (AID 1645847). Note: potency is the fitted concentration of half-maximal effect; nearly all actives have a fitted effect of over 65% in size. The procedure, abridged:
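Counterscreen using VSV-G (not spike) pseudotyped MLV particles on ACE2-expressing Expi293F cells after 1 h compound preincubation; infection ran 48 h at 37 °C. Data normalized to VSV-G PP and bald-PP wells.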
A general note: The purpose of a counterscreen is to sort out artefacts and off-target activity.

Structures are written as SMILES. Several values for one entry are separate records, joined by “and”; a condition that tells them apart may be missing. Identical values can stand only once. Records with an inconclusive call do not appear. Some structures have more than one record in an assay (separate samples or runs), and their calls can disagree. Activity calls are given as the source filed them. Unless noted, calls come from the whole dose curve.

Sequence of Cytochrome P450 2D6 (Homo sapiens) (P10635 whole entry, looked up): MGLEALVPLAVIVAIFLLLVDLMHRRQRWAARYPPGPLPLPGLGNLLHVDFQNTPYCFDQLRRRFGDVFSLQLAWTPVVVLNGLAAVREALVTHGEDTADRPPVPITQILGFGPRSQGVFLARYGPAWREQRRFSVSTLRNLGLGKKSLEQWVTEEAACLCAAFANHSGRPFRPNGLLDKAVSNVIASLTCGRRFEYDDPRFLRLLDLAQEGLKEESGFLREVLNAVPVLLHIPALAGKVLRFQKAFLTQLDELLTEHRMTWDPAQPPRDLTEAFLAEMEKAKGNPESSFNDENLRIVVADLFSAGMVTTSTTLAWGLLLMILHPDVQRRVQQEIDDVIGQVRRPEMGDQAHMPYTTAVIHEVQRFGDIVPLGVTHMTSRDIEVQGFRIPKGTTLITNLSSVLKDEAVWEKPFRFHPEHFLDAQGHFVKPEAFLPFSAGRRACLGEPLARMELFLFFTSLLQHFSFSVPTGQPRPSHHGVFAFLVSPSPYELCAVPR
Sequence of Papain (Carica papaya) (P00784 whole entry, looked up, the tested form may be a part): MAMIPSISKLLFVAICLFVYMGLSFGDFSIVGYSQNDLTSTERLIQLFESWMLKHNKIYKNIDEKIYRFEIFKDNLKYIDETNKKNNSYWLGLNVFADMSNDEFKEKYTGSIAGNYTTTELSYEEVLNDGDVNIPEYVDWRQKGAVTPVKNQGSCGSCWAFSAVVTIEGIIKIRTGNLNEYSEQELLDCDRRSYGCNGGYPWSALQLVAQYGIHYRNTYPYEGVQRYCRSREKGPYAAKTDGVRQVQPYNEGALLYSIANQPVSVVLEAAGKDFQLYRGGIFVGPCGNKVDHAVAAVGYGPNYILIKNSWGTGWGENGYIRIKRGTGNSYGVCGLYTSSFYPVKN
Sequence of Cytochrome P450 2C9 (Homo sapiens) (P11712 whole entry, looked up): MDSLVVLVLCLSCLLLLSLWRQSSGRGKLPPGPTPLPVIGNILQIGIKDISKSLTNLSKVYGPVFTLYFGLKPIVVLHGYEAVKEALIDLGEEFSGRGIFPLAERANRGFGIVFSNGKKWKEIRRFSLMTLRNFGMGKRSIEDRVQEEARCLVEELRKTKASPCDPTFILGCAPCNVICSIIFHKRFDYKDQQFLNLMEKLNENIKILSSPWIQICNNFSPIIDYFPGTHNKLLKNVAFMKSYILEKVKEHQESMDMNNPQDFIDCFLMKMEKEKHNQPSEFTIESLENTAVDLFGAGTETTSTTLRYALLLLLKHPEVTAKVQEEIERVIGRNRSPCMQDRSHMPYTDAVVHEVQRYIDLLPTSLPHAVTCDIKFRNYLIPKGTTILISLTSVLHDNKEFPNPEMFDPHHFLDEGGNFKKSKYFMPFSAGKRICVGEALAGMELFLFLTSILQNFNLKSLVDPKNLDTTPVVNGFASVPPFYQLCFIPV
Sequence of Cytochrome P450 3A4 (Homo sapiens) (P08684 whole entry, looked up): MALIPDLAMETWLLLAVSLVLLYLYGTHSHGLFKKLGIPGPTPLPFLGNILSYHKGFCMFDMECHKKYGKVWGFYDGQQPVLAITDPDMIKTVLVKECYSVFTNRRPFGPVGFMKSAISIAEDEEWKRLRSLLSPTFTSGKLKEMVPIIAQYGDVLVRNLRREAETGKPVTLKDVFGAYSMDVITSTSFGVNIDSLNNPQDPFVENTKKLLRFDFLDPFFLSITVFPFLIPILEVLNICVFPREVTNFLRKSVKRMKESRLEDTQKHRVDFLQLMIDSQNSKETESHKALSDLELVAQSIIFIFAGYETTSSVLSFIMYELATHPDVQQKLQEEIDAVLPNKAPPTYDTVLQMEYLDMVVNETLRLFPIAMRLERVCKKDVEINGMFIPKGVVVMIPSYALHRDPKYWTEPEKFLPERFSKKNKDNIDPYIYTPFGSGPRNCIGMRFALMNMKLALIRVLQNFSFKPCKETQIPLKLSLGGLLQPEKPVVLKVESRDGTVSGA

Take `Cc1ncsc1CCCl`: the outcome (in experiment [1]; in the experiment with Papain (Carica papaya)) was inactive. Also, the Potency entry in experiment [2], in experiment [3], in experiment [4], in experiment [6] and in experiment [7] was “inactive” each time. Besides, the activity change, negative = inhibition in [5] is -22.5%.

Regarding `CN1C(=O)COc2c(C(=O)NC3CN4CCC3CC4)cc(Cl)cc21` (stereo not given), the outcome in experiment [1] was inactive. Moreover, the Potency result in [2], in experiment [3], in experiment [4], in experiment [6] and in experiment [7] was “inactive” in each case. Besides, the activity change, negative = inhibition in experiment [5] is -14.3%.

Turning to `Nc1ccccc1C(=O)O`, the compound was classed as inactive in [1]. Moreover, the Potency result in experiment [2] and in [3] was “inactive” in each case.

As for `COP(=S)(OC)SCN1C(=O)c2ccccc2C1=O`, the compound was called inactive in experiment [1]. In addition, the Potency in experiment [2] is 15.5 µM (active); in experiment [3], 776 nM (active). The Potency entry in [4] and in experiment [5] was “inactive” each time.

For `COc1cc(CC(C)N)cc(OC)c1OC` (stereo not given), in experiment [1], the compound was called inactive. In addition, the Potency in experiment [2] was 30.6 µM (active). Further, in experiment [3], the Potency entry is “inactive”.

Take `CC(C)(C)NCC(O)c1ccccc1Cl` (stereo not given): the compound was classed as inactive (in experiment [1]; with Papain (Carica papaya); in [8]). In addition, the Potency in experiment [2] was 12.3 µM (active). Moreover, the Potency entry in experiment [3], in [4], in experiment [5], in experiment [6] and in experiment [7] was “inactive” in each case.

On to `COC1CC(=C(c2cccs2)c2cccs2)C[N+](C)(C)C1` (stereo not given), for which the outcome in [1] was inactive. Besides, the Potency in experiment [2] is 0.138 µM (active); in experiment [7], 15 µM (active). In addition, the Potency result in [3] and in experiment [4] was “inactive” in each case. Also, the activity change, negative = inhibition in experiment [5] was -29.5%.

As for `C#C[C@]1(O)CC[C@H]2[C@@H]3CCC4=CC(=O)CC[C@]4(C)[C@H]3CC[C@@]21C`, the call in experiment [1] was inactive. Further, the Potency result in [2] and in experiment [3] was “inactive” each time.

In the case of `CCOC(=O)CC(SP(=S)(OC)OC)C(=O)OCC` (stereo not given), the compound was called inactive in [1]. Also, the Potency was 39.9 µM (active) and inactive in [2]; 1.3 µM (active) and 1.74 µM (active) in experiment [3]; 30.6 µM (active) and inactive in experiment [6]. Besides, the Potency entry in [4] and in experiment [7] was “inactive” in each case. The activity change, negative = inhibition in experiment [5] came out at 2.11%.

On to `O=P1(N(CCCl)CCCl)NCCCO1` (stereo not given), for which the result (in experiment [1]; with Papain (Carica papaya)) was inactive. The Potency result in [2], in experiment [9], in [3], in experiment [4], in [5] and in [6] was “inactive” each time. The Potency entry in experiment [7] was “inactive”.

Regarding `COc1c2c(cc3c1OCO3)CCN(C)C2`, the call in experiment [1] was inactive. Also, in [2], the Potency is 2.45 µM (active). In addition, the Potency entry in experiment [3], in experiment [4], in [6] and in experiment [7] was “inactive” throughout. In addition, the activity change, negative = inhibition in [5] is -9.9%.

As for `CN1C(=O)CCS(=O)(=O)C1c1ccc(Cl)cc1` (stereo not given), the result (in experiment [1]; in the experiment with Papain (Carica papaya)) was inactive. Besides, the Potency entry in experiment [2], in [3], in experiment [4], in experiment [6] and in experiment [7] was “inactive” in each case. For the same compound, the activity change, negative = inhibition in [5] was -18.3% and 4.93%.

For `COc1cccc([C@@]2(O)CCCC[C@@H]2CN(C)C)c1`, the compound was classed as inactive in experiment [1]. Further, the Potency entry in [2], in experiment [9], in experiment [3], in [6] and in [7] was “inactive” throughout.

As to `CC(C)NC(C)C`, the outcome in experiment [1] was inactive. For the same compound, the Potency entry in experiment [2], in experiment [3], in experiment [4], in experiment [5], in experiment [6] and in experiment [7] was “inactive” in each case.

Take `C[C@]12CCC(=O)C=C1CC[C@@H]1[C@@H]2CC[C@]2(C)C(=O)CC[C@@H]12`: in experiment [1], the compound was called inactive. In addition, the Potency entry in experiment [2], in [9], in experiment [3], in experiment [4] and in experiment [5] was “inactive” in each case.

Regarding `O=C1c2ccccc2C(=O)c2ccccc21`, the compound was classed as inactive in experiment [1] and in experiment [8]. In addition, the Potency entry in experiment [2], in experiment [3], in [4], in experiment [5], in experiment [6] and in [7] was “inactive” in each case.

In the case of `COc1cccc2c1C(=O)c1c(O)c3c(c(O)c1C2=O)C[C@@](O)(C(=O)CO)CC3OC1CC(N2CCOC(OC)C2)C(O)C(C)O1` (stereo not given in full), the compound was classed as inactive in experiment [1]. In experiment [2], the Potency entry was “inactive”. The Potency is 3470 nM (active) in experiment [3]; 0.0482 µM (active) in experiment [10]; 0.0482 µM (active) in experiment [11]; 4.7 nM (active) in experiment [6]; 0.0033 µM (active) in [7].

As to `CC(C)N(CCC(C(N)=O)(c1ccccc1)c1ccccn1)C(C)C` (stereo not given), the compound was classed as inactive (in [1]; with Papain (Carica papaya)). The Potency result in experiment [2], in experiment [3], in experiment [4], in [6] and in experiment [7] was “inactive” each time.

As to `Clc1ccccc1N1CCNCC1`, in experiment [1], the compound was called inactive. Further, in experiment [2], the Potency was 13.8 µM (active). Moreover, the Potency entry in experiment [9], in experiment [3], in experiment [6] and in [7] was “inactive” each time.

As to `C=C(C)[C@H]1CN[C@H](C(=O)O)[C@H]1CC(=O)O`, the result (in [1]; with Papain (Carica papaya)) was inactive. The Potency entry in [2], in [3], in [4], in [5], in experiment [6] and in experiment [7] was “inactive” throughout.

With `CC(NC(C)(C)C)C(=O)c1cccc(Cl)c1` (stereo not given), the call (in experiment [1]; with Papain (Carica papaya)) was inactive. Moreover, in [2], the Potency was 11 µM (active). Also, the Potency result in [3], in experiment [4], in experiment [5], in experiment [6] and in experiment [7] was “inactive” throughout. In addition, the activity change, negative = inhibition in experiment [5] was -12.4%.

For the compound `CCC(C)C(C)(COC(N)=O)COC(N)=O` (stereo not given), the result in experiment [1] was inactive. The Potency entry in experiment [2], in experiment [3], in experiment [4], in [6] and in experiment [7] was “inactive” throughout. For the same compound, the activity change, negative = inhibition in experiment [5] is -15.3%.

As for `COP(=S)(OC)Oc1cc(Cl)c(Cl)cc1Cl`, the call in [1] was inactive. Further, the Potency entry in experiment [2], in [4], in experiment [5], in [6] and in [7] was “inactive” each time. The Potency in experiment [3] was 6920 nM (active).

As to `COP(=S)(OC)Oc1ccc(S(=O)(=O)N(C)C)cc1`, the call in experiment [1] was inactive. The Potency result in experiment [2], in experiment [4], in experiment [5] and in experiment [6] was “inactive” in each case. In addition, the Potency in experiment [3] was 617 nM (active).

For the compound `CCc1cc2c(s1)-n1c(C)nnc1CN=C2c1ccccc1Cl`, the result in experiment [1] was inactive. Moreover, the Potency entry in experiment [2], in experiment [3] and in experiment [4] was “inactive” throughout.

On to `C[C@]12CC[C@H]3[C@@H](CC[C@@]45O[C@H]4C(O)=C(C#N)C[C@]35C)[C@H]1CC[C@H]2O`, for which, in [1], the result was inactive. Besides, the Potency result in experiment [2], in experiment [3] and in [4] was “inactive” throughout. For the same compound, the activity change, negative = inhibition in [5] is -26.2%. For the same compound, the Potency in experiment [6] was 15000 nM (active); in experiment [7], 10.6 µM (active).

In the case of `c1ccc2c(c1)sc1ccccc12`, in experiment [1], the compound was called inactive. Also, the Potency result in experiment [2], in [3], in [4], in experiment [6] and in experiment [7] was “inactive” throughout. In [5], the activity change, negative = inhibition is -6.22%.

On to `O=C(N/N=C/c1ccc([N+](=O)[O-])o1)c1cc([N+](=O)[O-])cc([N+](=O)[O-])c1O`, for which the result in experiment [1] was inactive. Moreover, the Potency in [2] was 0.617 µM (active). In addition, the Potency result in experiment [3] is “inactive”.
